In PubChem BioAssay (Tox21):
Inconclusive results are not listed. A number with no mark means an inactive call. Activity calls are given as the source filed them. Calls come from the whole dose curve.

assay: qHTS assay to identify small molecule antagonists of the sonic hedgehog signaling (Shh) pathway (AID 1259369); settings: NIH/3T3 Gli1-Luc reporter, Shh antagonist, luminescence 24 h; series mostly up to 92.4 µM; activity change, negative = inhibition: at the top concentration; note: nearly all actives have a fitted effect of over 45% in size
Outline: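 NIH/3T3 stable Gli1-Luc clone, 2,000 cells/well, 4hr settle; cpd + conditioned medium 24hr; Luc reagent 30min RT; luminescence.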
% is set by controls: 0 for no effect and ±100 for the full control effect; potency is the fitted concentration of half-maximal effect.

Row | SMILES | activity change, negative = inhibition | Potency
1 | CC(=O)[O-].CC(=O)[O-].O.O.[Zn+2] | 7.49% | 
2 | COC(=O)c1ccccc1S(=O)(=O)NC(=O)Nc1nc(C)nc(OC)n1 | 5.2% | 
3 | CCOC(=O)CCN(SN(C)C(=O)Oc1cccc2c1OC(C)(C)C2)C(C)C |  | 54.5 µM (active)
4 | [Cl-].[Cl-].[Sn+2] | 2.82% | 
5 | C#CCC1=C(C)C(OC(=O)C2C(C=C(C)C)C2(C)C)CC1=O (centres undefined) | -14.6% | 
6 | CC(C)C(Nc1ccc(C(F)(F)F)cc1Cl)C(=O)OC(C#N)c1cccc(Oc2ccccc2)c1 (centres undefined) |  | 43.6 µM (active)
7 | CC1(C)C(C=C(Cl)Cl)C1C(=O)OC(C#N)c1ccc(F)c(Oc2ccccc2)c1 (centres undefined) | 0% | 
8 | Cc1c([N+](=O)[O-])cc2c(c1[N+](=O)[O-])C(C)(C)CC2(C)C | -6.79% | 
9 | CSSC |  | 15.5 µM (active)
10 | C#CC1(O)CCCCC1 | 30.2% | 
11 | CNC(=O)CSP(=O)(OC)OC | -0.812% | 
12 | CN | 0.0066% | 
13 | CCCCON=O | 0.393% | 
14 | CCCCC(CC)COC(=O)OOC(C)(C)C (centres undefined) | 57.7% | 
15 | Nc1cc(Cl)ccc1Cl | 0.72% | 
16 | C=CCOC(=O)c1ccccc1N | -9.53% | 
17 | C[C@]12Cc3cn[nH]c3C[C@@H]1CC[C@@H]1[C@@H]2CC[C@@]2(C)[C@H]1CC[C@]2(C)O |  | 13.3 µM (active)
18 | CC(=O)[O-].CC(=O)[O-].O.O.O.[Pb+2] | -6.63% | 
19 | COc1nc(C)nc(NC(=O)NS(=O)(=O)c2ccccc2Cl)n1 | 26.4% | 
20 | CC(=O)[O][Sn]([c]1ccccc1)([c]1ccccc1)[c]1ccccc1 |  | 0.0545 µM (active)
21 | CNN | 2.12% | 
22 | Clc1cc(Cl)c(-c2cc(Cl)c(Cl)cc2Cl)cc1Cl | 19.4% [at 42.5 µM] | 
23 | C=CC(=C)C | 2.33% | 
24 | Clc1ccc(C(c2ccc(Cl)cc2)C(Cl)Cl)cc1 |  | 34.4 µM (active)
